# Results published in PubChem BioAssay (NCATS).
# Values joined by “and” are separate entries in the source; they are usually repeats but may differ in a detail not shown here. Equal entries are not always repeated. Inconclusive results are not listed. Entries that show only a call come without a potency. Active and inactive are the calls of the source. Unless noted, calls follow the shape of the dose curve; as a rule, active = well fitted curve in the direction sought with a large enough effect; inconclusive = small, poorly fitted or top-dose-only effect, or another doubt; inactive = no such curve, though single readings can be large; an effect the other way counts as inactive or inconclusive.
# How the values were obtained:
# [1] = biological target: Mitogen-activated protein kinase 10 (Mus musculus) (UniProt Q61831); experiment: JNK3 AlphaScreen Assay (AID 530; active = well fitted curve in either direction with a large enough effect, not every such curve was filed as active;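 also: kinase came from lysate of stimulated human HepG2 cells; signal reports phosphorylation of biotinylated GST-cJun 1-79 at Ser73 with 10 µM ATP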)
# Method in brief: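 Compound titrations were preincubated 15 minutes at room temperature with substrate, antibody and pre-activated JNK3-containing HepG2 lysate. Reactions were started with 10 uM ATP and stopped with EDTA-containing bead buffer for AlphaScreen detection.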
# [2] = Cell Viability - NIH 3T3 (AID 541); conditions: NIH 3T3 cell viability, qHTS; activity change, negative = cytotoxicity: at 92.2 µM (top of the series); also: nearly all actives have a fitted effect of over 25% in size
# Method in brief: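 Mouse NIH 3T3 fibroblasts, 1000 cells/well, rested 5 hr at 37 °C, then exposed to compound for 40 hr at 37 °C in complete medium. Viability read as intracellular ATP by CellTiter-Glo luminescence; AC50 from Hill-equation fits of concentration-response data.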
# [3] = Cell Viability - LYMP2-011 (AID 969);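 also: cells exposed to compound for 24 hours; nearly all actives have a fitted effect of over 60% in size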; also: potency is read from the fitted curve at half-maximal effect
# Method in brief: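 2500 cells/well in complete medium, compound-treated 24 h at 37 C. Viability read as intracellular ATP by CellTiter-Glo luminescence after 30 min at room temperature. AC50 from Hill fits of qHTS concentration-response data.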
# [4] = Cell Viability - LYMP2-019 (AID 973); also: nearly all actives have a fitted effect of over 55% in size; also: potency is read from the fitted curve at half-maximal effect
# Method in brief: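 Human lymphoblastoid LYMP2-019 cells (2500/well) preincubated 5 h at 37 C, then treated 24 h at 37 C in complete medium. Viability by CellTiter-Glo ATP luminescence after 30 min at room temperature; AC50 from Hill fits.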
# [5] = Cell Viability - LYMP2-007 (AID 979);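 also: cells exposed to compound for 24 h before reading; nearly all actives have a fitted effect of over 60% in size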; also: potency is read from the fitted curve at half-maximal effect
# Method in brief: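 Human lymphoblastoid LYMP2-007 cells (2500/well) preincubated 5 h at 37 C, then treated 24 h at 37 C in complete medium. Viability by CellTiter-Glo ATP luminescence after 30 min at room temperature; AC50 from Hill fits.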
# [6] = Cell Viability - LYMP2-012 (AID 982);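 also: cellular ATP by luciferase luminescence where a drop means cytotoxicity; cells exposed to compound for one day before reading; nearly all actives have a fitted effect of over 55% in size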; also: potency is read from the fitted curve at half-maximal effect
# [7] = Cell Viability - LYMP2-024 (AID 988); also: nearly all actives have a fitted effect of over 60% in size; also: potency is read from the fitted curve at half-maximal effect
# Method in brief: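 Human lymphoblastoid LYMP2-024 cells (2500/well) rested 5 hr, then treated with compound for 24 hr at 37 C in complete medium. Viability was measured as intracellular ATP by CellTiter-Glo luminescence. AC50 values came from Hill-equation fits.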
# [8] = biological target: Estrogen receptor (Homo sapiens) (UniProt P03372); experiment: qHTS assay for small molecule agonists of estrogen receptor alpha signaling (AID 588514; calls by dose curve; also: nearly all actives have a fitted effect of over 70% in size; also: potency is read from the fitted curve at half-maximal effect)
# Estrogen receptor (Homo sapiens), sequence (P03372 whole entry, looked up): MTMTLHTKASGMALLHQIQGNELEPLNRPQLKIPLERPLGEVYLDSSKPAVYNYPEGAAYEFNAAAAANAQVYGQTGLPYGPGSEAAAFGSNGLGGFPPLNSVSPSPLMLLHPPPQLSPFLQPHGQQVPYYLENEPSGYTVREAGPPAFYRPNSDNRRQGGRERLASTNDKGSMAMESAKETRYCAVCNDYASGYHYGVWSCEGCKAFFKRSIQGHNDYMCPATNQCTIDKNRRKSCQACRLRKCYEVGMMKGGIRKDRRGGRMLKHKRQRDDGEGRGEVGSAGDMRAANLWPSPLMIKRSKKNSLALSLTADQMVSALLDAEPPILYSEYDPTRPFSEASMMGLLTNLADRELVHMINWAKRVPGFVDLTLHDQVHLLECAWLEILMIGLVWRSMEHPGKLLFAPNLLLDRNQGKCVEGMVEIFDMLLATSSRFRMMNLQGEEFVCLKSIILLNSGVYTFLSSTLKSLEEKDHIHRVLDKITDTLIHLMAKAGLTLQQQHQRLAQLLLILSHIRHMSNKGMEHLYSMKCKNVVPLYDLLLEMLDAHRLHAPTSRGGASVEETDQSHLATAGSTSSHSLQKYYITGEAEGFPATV
# Method in brief: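 ER-alpha-UAS-bla GripTite HEK293 cells, 5000/well in 2% charcoal/dextran-stripped FBS medium, treated with compound titrations 18 h at 37 C. CCF4 beta-lactamase read by fluorescence after 2 h RT; normalised to 20 nM 17-beta-estradiol (100%) and DMSO (0%), Hill fit for EC50 and efficacy.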
# [9] = qHTS assay for small molecule antagonists of peroxisome proliferator-activated receptor delta signaling (AID 588535); conditions: HEK293T PPARd-UAS-bla, beta-lactamase FRET ratio, 18 h; 460 nm channel;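 also: cells co-treated with a PPAR-delta agonist as stimulator during compound exposure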
# Method in brief: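 HEK293T PPAR-delta-UAS-bla cells, 4000/well, 2% charcoal/dextran FBS; 5 h 37 C; cpd titration; 18 h 37 C; CCF4 2 h RT; FI 460/530 nm; Hill fit → IC50, efficacy.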
# [10] = biological target: Peroxisome proliferator-activated receptor gamma (Homo sapiens) (UniProt P37231); experiment: qHTS assay for small molecule antagonists of peroxisome proliferator-activated receptor gamma signaling (AID 588537; active = well fitted inhibition curve with a large enough effect in the signal ratio, with a control signal flat, not every such curve was filed as active; the % refers to the signal ratio;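 also: reporter cells co-stimulated with 50 nM rosiglitazone agonist during compound treatment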)
# Peroxisome proliferator-activated receptor gamma (Homo sapiens), sequence (P37231 whole entry, looked up): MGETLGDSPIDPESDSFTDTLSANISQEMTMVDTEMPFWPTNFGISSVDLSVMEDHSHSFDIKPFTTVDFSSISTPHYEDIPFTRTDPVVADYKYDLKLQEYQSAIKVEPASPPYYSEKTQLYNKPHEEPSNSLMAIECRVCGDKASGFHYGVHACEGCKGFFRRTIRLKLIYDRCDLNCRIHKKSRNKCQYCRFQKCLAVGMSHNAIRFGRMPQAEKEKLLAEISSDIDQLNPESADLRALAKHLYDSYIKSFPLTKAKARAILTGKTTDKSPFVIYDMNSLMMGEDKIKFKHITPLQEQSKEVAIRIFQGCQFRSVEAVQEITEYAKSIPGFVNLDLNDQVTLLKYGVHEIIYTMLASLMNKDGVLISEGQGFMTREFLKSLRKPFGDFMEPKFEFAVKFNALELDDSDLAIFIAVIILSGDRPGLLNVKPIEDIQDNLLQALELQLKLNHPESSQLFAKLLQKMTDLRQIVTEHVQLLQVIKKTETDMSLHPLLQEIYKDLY
# Method in brief: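 Antagonist mode, beta-lactamase reporter in HEK293; charcoal/dextran FBS 1%; 3000 cells/well, 37 C 6-6.5 h; cpd titration + rosiglitazone 50 nM final, 16 h 37 C; CCF4, 2 h RT; 460/530 nm; Hill fit → IC50, efficacy.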
# [11] = biological target: Retinoic acid receptor RXR-alpha (Homo sapiens) (UniProt P19793); experiment: qHTS assay for small molecule agonists of retinoid X receptor alpha signaling (AID 588544; calls by dose curve)
# Retinoic acid receptor RXR-alpha (Homo sapiens), sequence (P19793 whole entry, looked up): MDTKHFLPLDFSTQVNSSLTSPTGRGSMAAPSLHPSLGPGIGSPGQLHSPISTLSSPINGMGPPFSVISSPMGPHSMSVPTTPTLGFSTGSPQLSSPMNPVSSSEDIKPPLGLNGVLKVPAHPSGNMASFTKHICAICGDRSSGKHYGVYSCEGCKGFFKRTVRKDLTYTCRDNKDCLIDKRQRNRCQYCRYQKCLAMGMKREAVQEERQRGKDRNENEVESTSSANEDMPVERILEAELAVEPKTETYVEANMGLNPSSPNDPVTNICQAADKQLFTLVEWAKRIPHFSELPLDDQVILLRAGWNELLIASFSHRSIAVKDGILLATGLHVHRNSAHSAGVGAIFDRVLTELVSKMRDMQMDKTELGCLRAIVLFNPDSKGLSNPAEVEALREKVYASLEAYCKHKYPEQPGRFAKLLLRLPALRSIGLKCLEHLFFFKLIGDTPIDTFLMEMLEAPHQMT
# [12] = MultiTox-Fluor Cytotoxicity Assay - LYMP1-002 - Live Cells (AID 955)
# Method in brief: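 Human lymphoblastoid LYMP1-002 cells, 2500/well, treated 16 h at 37 C in complete medium. Live-cell protease activity via GF-AFC fluorescence (Ex/Em 405/510) after 60 min reagent incubation; AC50 from Hill fits.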
# [13] = Cell Viability - LYMP2-023 (AID 975);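 also: cells exposed to compound for 24 hours at 37 °C; nearly all actives have a fitted effect of over 55% in size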; also: potency is read from the fitted curve at half-maximal effect;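 as to activity change, negative = cytotoxicity: cellular ATP measured by luciferase luminescence as viability proxy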
# Method in brief: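 LYMP2-023 human lymphoblastoid cells, 2500/well, preincubated 5 hr at 37 C, then compound-treated 24 hr at 37 C in complete medium. CellTiter-Glo luminescence (ATP) after 30 min at room temperature; AC50 from Hill-equation fits; tetraoctylammonium bromide positive control.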
# [14] = biological target: Bile acid receptor (Homo sapiens) (UniProt Q96RI1); experiment: qHTS assay for small molecule antagonists of farnesoid X receptor signaling (AID 588526; calls by dose curve)
# Bile acid receptor (Homo sapiens), sequence (Q96RI1 whole entry, looked up): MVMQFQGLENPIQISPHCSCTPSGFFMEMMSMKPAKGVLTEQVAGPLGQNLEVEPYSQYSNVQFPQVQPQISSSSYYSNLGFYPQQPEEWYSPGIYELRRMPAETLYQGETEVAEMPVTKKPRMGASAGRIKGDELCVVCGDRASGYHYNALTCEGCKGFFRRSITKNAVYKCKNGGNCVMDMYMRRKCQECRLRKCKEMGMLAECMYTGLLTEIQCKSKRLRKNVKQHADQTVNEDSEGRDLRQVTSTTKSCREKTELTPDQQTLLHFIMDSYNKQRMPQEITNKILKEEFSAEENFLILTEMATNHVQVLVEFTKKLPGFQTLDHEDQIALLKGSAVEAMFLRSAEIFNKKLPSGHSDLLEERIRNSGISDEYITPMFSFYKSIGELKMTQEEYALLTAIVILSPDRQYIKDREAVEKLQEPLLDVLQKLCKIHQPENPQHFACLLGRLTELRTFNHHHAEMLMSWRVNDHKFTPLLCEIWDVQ
# Method in brief: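 Beta-lactamase reporter antagonist mode: HEK293T FXR-UAS-bla cells, titrated compound, CDCA stimulation, 16 h 37 C, CCF4 dye 2 h RT. Data normalized to CDCA 50 uM and DMSO; Hill-fit IC50.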
# [15] = biological target: Glucocorticoid receptor (Homo sapiens) (UniProt P04150); experiment: qHTS assay for small molecule antagonists of glucocorticoid receptor signaling (AID 588533; active = well fitted inhibition curve with a large enough effect in the signal ratio, with a control signal flat, not every such curve was filed as active; the % refers to the signal ratio;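 also: cells stimulated with 2 nM dexamethasone as agonist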)
# Glucocorticoid receptor (Homo sapiens), sequence (P04150 whole entry, looked up): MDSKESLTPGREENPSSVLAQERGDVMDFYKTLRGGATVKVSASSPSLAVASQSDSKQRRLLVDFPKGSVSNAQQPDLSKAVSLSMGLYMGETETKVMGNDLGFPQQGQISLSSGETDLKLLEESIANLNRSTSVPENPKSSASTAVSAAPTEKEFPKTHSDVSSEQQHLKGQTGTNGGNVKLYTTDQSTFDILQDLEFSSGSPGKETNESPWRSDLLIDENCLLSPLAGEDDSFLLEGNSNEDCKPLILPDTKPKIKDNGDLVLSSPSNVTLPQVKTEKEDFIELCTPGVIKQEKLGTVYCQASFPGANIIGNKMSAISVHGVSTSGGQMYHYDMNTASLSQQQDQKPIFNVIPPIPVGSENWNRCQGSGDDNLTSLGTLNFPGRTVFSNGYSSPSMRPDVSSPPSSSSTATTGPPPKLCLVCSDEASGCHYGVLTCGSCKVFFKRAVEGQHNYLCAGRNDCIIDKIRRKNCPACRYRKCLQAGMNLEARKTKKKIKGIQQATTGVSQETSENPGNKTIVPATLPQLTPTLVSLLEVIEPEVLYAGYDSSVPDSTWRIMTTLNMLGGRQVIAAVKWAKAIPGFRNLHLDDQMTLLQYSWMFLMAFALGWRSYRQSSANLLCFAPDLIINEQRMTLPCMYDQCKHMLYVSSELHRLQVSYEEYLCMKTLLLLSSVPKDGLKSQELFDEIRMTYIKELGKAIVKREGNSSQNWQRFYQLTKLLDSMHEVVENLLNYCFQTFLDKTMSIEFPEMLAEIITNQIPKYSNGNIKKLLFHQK
# Method in brief: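 Antagonist-mode qHTS: compound titrations added to GRE-bla HeLa cells, then dexamethasone 2 nM final; 18 h, 37 C. CCF4 FRET fluorescence normalized to dexamethasone and DMSO; IC50 from Hill fit.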
# [16] = biological target: Vitamin D3 receptor (Homo sapiens) (UniProt P11473); experiment: qHTS assay for small molecule antagonists of vitamin D receptor signaling (AID 588541; calls by dose curve;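 also: receptor activated by calcitriol during compound treatment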)
# Vitamin D3 receptor (Homo sapiens), sequence (P11473 whole entry, looked up): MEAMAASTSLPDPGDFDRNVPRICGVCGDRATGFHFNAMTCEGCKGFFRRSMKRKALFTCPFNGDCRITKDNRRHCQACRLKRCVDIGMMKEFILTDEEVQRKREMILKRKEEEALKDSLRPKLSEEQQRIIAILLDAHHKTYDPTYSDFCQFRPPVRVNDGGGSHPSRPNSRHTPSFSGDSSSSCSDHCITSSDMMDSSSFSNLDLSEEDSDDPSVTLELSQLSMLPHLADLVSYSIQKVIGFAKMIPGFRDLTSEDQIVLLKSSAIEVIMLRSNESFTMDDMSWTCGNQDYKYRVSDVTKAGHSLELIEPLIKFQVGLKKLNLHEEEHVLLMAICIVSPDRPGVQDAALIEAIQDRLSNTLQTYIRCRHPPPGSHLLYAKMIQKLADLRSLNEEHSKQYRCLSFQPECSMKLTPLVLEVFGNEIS
# Method in brief: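 Antagonist-mode beta-lactamase reporter assay: HEK293T VDR-UAS-bla cells were exposed to titrated compound alongside 1-alpha,25-dihydroxyvitamin D3 at 3 nM final for 16 h. Values were normalized to the 50 nM agonist control and DMSO basal, with IC50 and efficacy from Hill equation fits.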
# [17] = qHTS assay to identify small molecules that stimulate interleukin-8 (IL-8) secretion (AID 651758; active = well fitted activation curve with a large enough effect in the signal ratio; the % refers to the signal ratio; also: potency is read from the fitted curve at half-maximal effect)
# Method in brief: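 Secreted IL-8 measured by TR-FRET sandwich (cryptate and XL665 antibodies) from THP-1 cells exposed to compound overnight (16 hrs, 37 C).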
# [18] = Cell Viability - LYMP2-013 (AID 970); also: nearly all actives have a fitted effect of over 55% in size
# Method in brief: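 Human lymphoblastoid LYMP2-013 cells, 2500/well, treated 24 h at 37 C in complete medium; viability as intracellular ATP by CellTiter-Glo luminescence after 30 min. AC50 from Hill fits of qHTS concentration-response.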
# [19] = biological target: Glucocorticoid receptor (Homo sapiens) (UniProt P04150); experiment: qHTS assay for small molecule agonists of glucocorticoid receptor signaling (AID 588532; active = well fitted curve in the direction sought with a large enough effect in the signal ratio, with a control signal flat; the % refers to the signal ratio); conditions: HeLa MMTV-bla, beta-lactamase ratio, agonist, 18 h; stronger effect = higher value; percent of dexamethasone control, DMSO zero
# Method in brief: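 Quantitative HTS using CellSensor MMTV-bla HeLa cells in charcoal/dextran-treated serum; compounds tested up to 92 uM. After 18 h at 37 C, CCF4 dye reported reporter induction.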
# [20] = Cell Viability - SH-SY5Y (AID 544); conditions: SH-SY5Y neuroblastoma cell viability; viability change, negative = cytotoxic: at 92.2 µM (top of the series); also: nearly all actives have a fitted effect of over 55% in size; also: potency is read from the fitted curve at half-maximal effect
# Method in brief: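 SH-SY5Y human neuroblastoma cells (1500/well) incubated 5 h, then compound-treated 40 h at 37 °C in complete medium. Viability read as intracellular ATP by CellTiter-Glo luminescence after 20 min; AC50 from Hill-equation fits of qHTS concentration-response.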
smiles,measurement,setting,value
C=CC(C)(O)CCCC(C)CCCC(C)CCCC(C)C (centres undefined),Potency,[1],inactive
same,"activity change, negative = cytotoxicity",[2],-10.5% (inactive)
same,Potency,[3],inactive
same,Potency,[4],inactive
same,Potency,[5],inactive
same,Potency,[6],inactive
same,Potency,[7],inactive
same,Potency,[8],inactive
same,max response,[9],4.15%
same,Potency,[10],inactive
same,Potency,[11],inactive
Cc1c(N)cccc1Cl,outcome,[12],inactive
same,Potency,[3],inactive
same,Potency,[4],inactive
same,Potency,[13],inactive
same,Potency,[6],inactive
same,Potency,[7],inactive
same,Potency,[8],inactive
same,Potency,[14],inactive
same,Potency,[15],inactive
same,max response,[9],-10%
same,Potency,[16],inactive
same,Potency,[11],inactive
same,Potency,[17],inactive
C[C@@H]1CC2(OC(O)[C@]3(C)O[C@H]23)O[C@H]2C[C@@]3(C)[C@@H]4CC[C@H]5C(C)(C)C(O[C@@H]6OC[C@@H](O)[C@H](O)[C@H]6O)CC[C@@]56C[C@@]46CC[C@]3(C)[C@@H]12 (some centres undefined),Potency,[1],inactive
same,Potency,[3],inactive
same,Potency,[18],inactive
same,Potency,[5],inactive
same,Potency,[6],50.1 µM (active)
same,Potency,[7],39.8 µM (active)
same,activation,[19],1.76% (inactive)
C=C1CC[C@H](O)C/C1=C/C=C1\CCC[C@]2(C)[C@@H]([C@H](C)CCCC(C)C)CC[C@@H]12,Potency,[1],inactive
same,Potency,[20],31.6 µM (active)
same,Potency,[4],39.8 µM (active)
same,Potency,[13],50.1 µM (active)
same,Potency,[5],50.1 µM (active)
same,Potency,[7],39.8 µM (active)
C/C=C/C=C/C=O,Potency,[1],inactive
same,Potency,[3],50.1 µM (active)
same,Potency,[5],39.8 µM (active)
same,Potency,[6],31.6 µM (active)
same,Potency,[8],inactive
same,activation,[19],-0.282% (inactive)
same,max response,[9],13.6%
same,Potency,[10],inactive
NC(=O)c1ccc([N+](=O)[O-])cc1,Potency,[20],inactive
same,Potency,[3],inactive
same,Potency,[18],inactive
same,Potency,[13],inactive
same,Potency,[15],inactive
same,max response,[9],16.9%
CCN(CC)c1ccc2c(C)cc(=O)oc2c1,Potency,[4],inactive
same,Potency,[13],inactive
same,Potency,[6],inactive
same,Potency,[7],inactive
same,Potency,[10],inactive
CCCCCCCC/C=C\CCCCCCCC(=O)N(CCO)CCO,Potency,[1],inactive
same,"viability change, negative = cytotoxic",[20],-99.3% (active)
same,Potency,[3],inactive
same,Potency,[13],inactive
same,Potency,[5],inactive
same,Potency,[8],inactive
same,Potency,[14],inactive
same,max response,[9],92.2%
Cc1c2ccccc2c(C)c2c1ccc1ccccc12,outcome,[12],inactive
same,Potency,[18],inactive
same,Potency,[4],inactive
same,Potency,[13],inactive
same,Potency,[5],inactive
same,Potency,[6],inactive
same,Potency,[7],inactive
same,Potency,[8],4.47 µM (active) and 15.8 µM (active)
same,Potency,[14],inactive
CC1=C(/C=C/C(C)=C/C=C/C(C)=C/C=O)C(C)(C)CCC1,Potency,[1],inactive
same,Potency,[20],25.1 µM (active)
same,Potency,[3],63.1 µM (active)
same,Potency,[4],50.1 µM (active)
same,Potency,[13],50.1 µM (active)
same,Potency,[5],39.8 µM (active)
same,Potency,[7],39.8 µM (active)
same,Potency,[17],0.422 µM (active)
c1ccc(SCCSc2ccccc2)cc1,Potency,[3],inactive
same,Potency,[18],inactive
same,Potency,[4],inactive
same,Potency,[13],inactive
same,Potency,[6],inactive
same,Potency,[7],inactive
same,Potency,[14],inactive
same,max response,[9],21.4%
same,Potency,[10],inactive
same,Potency,[11],inactive
same,Potency,[17],inactive
CC(/C=C/C=C(C)/C=C/C(=O)O)=C\C=C\C=C(C)\C=C\C=C(C)\C=C\C(=O)O,Potency,[1],inactive
same,outcome,[12],inactive
same,Potency,[3],inactive
same,Potency,[8],inactive
same,Potency,[14],inactive
same,activation,[19],1.99% (inactive)
same,Potency,[15],inactive
same,Potency,[11],inactive
O=C(OCC1CO1)C1CCCCC1C(=O)OCC1CO1 (centres undefined),Potency,[1],inactive
same,"activity change, negative = cytotoxicity",[2],-15% (inactive)
same,outcome,[12],inactive
same,Potency,[5],50.1 µM (active)
same,activation,[19],2.8% (inactive)
same,Potency,[15],inactive
same,Potency,[17],66.8 µM (active)
Brc1cc(Oc2cc(Br)c(Br)c(Br)c2Br)c(Br)c(Br)c1Br,Potency,[1],inactive
same,outcome,[12],inactive
same,Potency,[3],inactive
same,Potency,[18],inactive
same,Potency,[4],inactive
same,Potency,[13],inactive
same,Potency,[5],inactive
same,Potency,[6],inactive
same,activation,[19],-9.25% (inactive) and -1.53% (inactive)
same,Potency,[15],inactive
same,max response,[9],14.5% and 36.5%
same,Potency,[10],inactive
